The campaign covered roughly 1,600 compounds. About 1,100 (69%) were called active. The set was probably picked from earlier hits. Not all results are given here. Unmarked numbers belong to inactive results. No stated cut-off is given here; in the data, active means inhibition above about 50%; inactive means the rest.

The term inhibition denotes the drop in the measured response relative to a control, in per cent.

Sequence of Phospholipase A2 (Homo sapiens) (P04054 whole entry, looked up): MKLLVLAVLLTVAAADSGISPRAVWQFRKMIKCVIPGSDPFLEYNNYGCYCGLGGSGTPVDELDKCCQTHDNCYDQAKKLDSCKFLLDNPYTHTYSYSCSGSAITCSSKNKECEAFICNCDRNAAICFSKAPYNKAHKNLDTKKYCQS

The test concerns the target Phospholipase A2 (Homo sapiens) (UniProt P04054). Nature of the test: PLA2 enzyme inhibition, counter-screen for ATG4B inhibitor project, biochemical, single concentration, uHTS hits (AID 588402). The conditions noted are these: purified PLA2, NBD-C6-HPC fluorescence, 45 min; at 8.33 µM; hits give high values. Background: A counterscreen serves to expose hits that act by an unwanted route or on another target.
Consider `CCOC(=O)c1c(C)[nH]c2c1-c1ccccc1C(=O)C2=O`, for which the inhibition is -20.8%.
`Cc1ccc(-n2c(SCC(=O)N/N=C/C=C/c3ccccc3[N+](=O)[O-])nc3ccccc3c2=O)cc1`: the inhibition is 40.7%.
With `COc1ccc(/C=C2/CCCc3ccccc3C2=O)cc1` the figure was 53.3% (active); with `COC(=O)N/N=C/c1cn(CCCOc2ccc(C)cc2)c2ccccc12`, 43%.
With `Cc1cccc(NC(=S)Nc2ccc(Cl)c(Cl)c2)c1`, the inhibition was 60.1% (active).
`Cc1ccc(Oc2cc(NC(=O)CCCn3nc(C)c([N+](=O)[O-])c3C)cc([N+](=O)[O-])c2)cc1`: the inhibition was 63% (active).
`O=C(NCc1ccccc1)[C@H]1C[C@@H]1[C@H](NP(=O)(c1ccccc1)c1ccccc1)c1ccccc1`: the inhibition was 79% (active).
With `Cc1ccc(-c2cc(C(=O)N3CCc4ccccc4C3)no2)cc1` the figure was 43.8%; with `O=C(N/N=C/c1coc2ccccc2c1=O)c1cc2ccccc2o1`, 55.8% (active); with `O=C(O)CCn1cc(/C=C/C(=O)c2ccc(Cl)cc2)c(-c2cccc(Br)c2)n1`, 43.2%.
With `CCc1ccccc1NC(=O)/C(=C/c1ccccc1)c1ccccc1`, the inhibition was 61.7% (active).
With `Cc1nn(-c2ccccc2)c(C)c1/C=N/NC(=O)CSc1nc2ccccc2c(=O)n1-c1ccccc1` the figure was 31.8%; with `CCOC(=O)C(C)Sc1nc2ccccc2c(=O)n1CC1CCCCC1` (stereo unspecified), 44.5%.
With `CCc1cccc(C)c1N1C(=O)CN(Cc2ccccc2)C1=S` the figure was 92.4% (active).
Consider `COc1ccc2c(c1)CCc1c(C(=O)N3CCc4ccccc4C3)noc1-2`, for which the inhibition is 47.9%.
Consider `CCCc1[nH]nc2c1C(c1ccc(OC(=O)c3ccco3)cc1)C(C#N)=C(N)O2` (stereo unspecified), for which the inhibition is 67.4% (active).
With `CN(C)Cc1ccc(F)cc1Sc1cc(Cl)ccc1Cl`, the inhibition was 42.7%.
As to `O=C(N[C@@H](Cc1c[nH]c2ccccc12)C(=O)O)OCC1c2ccccc2-c2ccccc21`, the inhibition is 72.1% (active).
The same measure for `CCOC(=O)N/N=C/c1cn(Cc2ccccc2Cl)c2ccccc12`: 48.2%; for `CC1CCN(C(=O)c2ccc(CSc3ccc(Cl)cc3)cc2)CC1`: 58.1% (active).
The same measure for `COc1ccc(NC(=O)COc2ccc(C(=O)c3ccc(F)cc3)cc2)cc1S(N)(=O)=O`: -4.37%; for `NC(=O)Cc1ccc2sc(-c3ccccc3)nc2c1`: 79.7% (active).
For the compound `CC1=C/C(=N\S(=O)(=O)c2ccccc2)C(C(C)C)=CC1=O`, the inhibition is 84.4% (active).
Take `COc1cccc(CNc2nc(C(F)(F)F)nc3ccccc23)c1`: the inhibition was 63.6% (active).
The same measure for `Cc1c(Cl)cccc1NC(=S)NCc1ccc2c(c1)OCO2`: 62.1% (active); for `Cc1nc2ccccc2c(-c2ccccc2)c1C(=O)c1ccccc1`: 81.3% (active).
Take `CCOC(=O)c1c(-c2ccccc2)oc2cc(Br)c(O)c(C=O)c12`: the inhibition was 40.9%.
As for `CCCC1=Nc2cc(C(=O)NCc3ccco3)ccc2Sc2ccccc21`, the inhibition was 46.3%.
With `CC(=O)Nc1ccc(C(=O)Nc2nc(-c3cc(C)n(Cc4ccccc4)c3C)cs2)cc1` the figure was 38.2%; with `CCCc1nc2c(c(=O)c3ccccc3n2C)c(=O)n1C1CCCCCC1`, -14.6%; with `COC(=O)c1c(NC(=O)COC(=O)[C@@H](NS(=O)(=O)c2ccccc2)C(C)C)sc2c1CCC2`, 81.7% (active).
With `Fc1cccc(Cl)c1CSc1ccc(-c2ccco2)nn1`, the inhibition was 49.5%.
The same measure for `COc1cccc(Cn2cc(/C=N/NC(=O)c3cc(O)cc(O)c3)c3ccccc32)c1`: 76.6% (active); for `c1ccc(C2=Nc3cccc4cccc(c34)N2)cc1`: 58.5% (active); for `COc1ccc(C)cc1S(=O)(=O)N(CC(=O)Nc1cccc([N+](=O)[O-])c1)c1ccc(C)cc1`: 86.6% (active).
The same measure for `Cc1nc(SCC(=O)N2CCc3ccccc3C2)c2c(C)c(C)sc2n1`: 76.5% (active).

The record behind these values is PubChem BioAssay AID588402 (Sanford-Burnham Center for Chemical Genomics, 2011).
